# Experimental data: ChEMBL document CHEMBL2218924, “A broad activity screen in support of a chemogenomic map for kinase signalling research and drug discovery” (Biochem J, 2013); call rule not given here
# Columns and labels:
# [1] = target: Ephrin type-A receptor 5 (Homo sapiens) (UniProt P54756); conditions: at 1 µM
# [2] = target: Ephrin type-A receptor 5 (Homo sapiens) (UniProt P54756); conditions: at 10 µM
# [3] = target: T1, Ephrin type-B receptor 2 (Homo sapiens) (UniProt P29323); conditions: at 1 µM
# T1 sequence (whole entry): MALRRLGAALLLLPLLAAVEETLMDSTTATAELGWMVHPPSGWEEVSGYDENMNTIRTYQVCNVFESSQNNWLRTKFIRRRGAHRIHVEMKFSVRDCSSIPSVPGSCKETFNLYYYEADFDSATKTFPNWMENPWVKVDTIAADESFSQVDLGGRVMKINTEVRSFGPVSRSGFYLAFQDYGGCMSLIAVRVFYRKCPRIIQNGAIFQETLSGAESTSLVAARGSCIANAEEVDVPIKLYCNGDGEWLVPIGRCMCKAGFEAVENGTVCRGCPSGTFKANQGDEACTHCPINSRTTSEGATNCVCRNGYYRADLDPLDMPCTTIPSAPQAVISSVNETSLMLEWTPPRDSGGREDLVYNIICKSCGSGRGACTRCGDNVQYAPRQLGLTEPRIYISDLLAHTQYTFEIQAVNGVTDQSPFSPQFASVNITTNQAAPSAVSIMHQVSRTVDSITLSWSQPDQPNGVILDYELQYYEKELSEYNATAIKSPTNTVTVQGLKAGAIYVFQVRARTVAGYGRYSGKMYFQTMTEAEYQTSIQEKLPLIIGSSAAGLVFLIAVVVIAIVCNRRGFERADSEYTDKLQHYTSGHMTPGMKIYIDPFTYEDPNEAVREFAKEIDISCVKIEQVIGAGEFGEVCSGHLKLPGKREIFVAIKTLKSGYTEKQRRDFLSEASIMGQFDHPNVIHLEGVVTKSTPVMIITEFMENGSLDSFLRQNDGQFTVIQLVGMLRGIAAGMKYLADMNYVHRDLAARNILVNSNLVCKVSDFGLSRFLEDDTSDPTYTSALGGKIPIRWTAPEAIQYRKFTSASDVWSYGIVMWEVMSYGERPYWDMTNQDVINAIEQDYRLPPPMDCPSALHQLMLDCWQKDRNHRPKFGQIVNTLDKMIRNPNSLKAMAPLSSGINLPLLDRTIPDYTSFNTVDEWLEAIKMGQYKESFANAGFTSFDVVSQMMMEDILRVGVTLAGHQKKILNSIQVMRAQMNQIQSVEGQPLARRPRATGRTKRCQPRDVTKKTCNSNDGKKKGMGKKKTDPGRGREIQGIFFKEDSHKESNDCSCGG
# [4] = target: T1, Ephrin type-B receptor 2 (Homo sapiens); conditions: at 10 µM
# [5] = target: T2, Ephrin type-B receptor 3 (Homo sapiens) (UniProt P54753); conditions: at 1 µM
# T2 sequence (whole entry): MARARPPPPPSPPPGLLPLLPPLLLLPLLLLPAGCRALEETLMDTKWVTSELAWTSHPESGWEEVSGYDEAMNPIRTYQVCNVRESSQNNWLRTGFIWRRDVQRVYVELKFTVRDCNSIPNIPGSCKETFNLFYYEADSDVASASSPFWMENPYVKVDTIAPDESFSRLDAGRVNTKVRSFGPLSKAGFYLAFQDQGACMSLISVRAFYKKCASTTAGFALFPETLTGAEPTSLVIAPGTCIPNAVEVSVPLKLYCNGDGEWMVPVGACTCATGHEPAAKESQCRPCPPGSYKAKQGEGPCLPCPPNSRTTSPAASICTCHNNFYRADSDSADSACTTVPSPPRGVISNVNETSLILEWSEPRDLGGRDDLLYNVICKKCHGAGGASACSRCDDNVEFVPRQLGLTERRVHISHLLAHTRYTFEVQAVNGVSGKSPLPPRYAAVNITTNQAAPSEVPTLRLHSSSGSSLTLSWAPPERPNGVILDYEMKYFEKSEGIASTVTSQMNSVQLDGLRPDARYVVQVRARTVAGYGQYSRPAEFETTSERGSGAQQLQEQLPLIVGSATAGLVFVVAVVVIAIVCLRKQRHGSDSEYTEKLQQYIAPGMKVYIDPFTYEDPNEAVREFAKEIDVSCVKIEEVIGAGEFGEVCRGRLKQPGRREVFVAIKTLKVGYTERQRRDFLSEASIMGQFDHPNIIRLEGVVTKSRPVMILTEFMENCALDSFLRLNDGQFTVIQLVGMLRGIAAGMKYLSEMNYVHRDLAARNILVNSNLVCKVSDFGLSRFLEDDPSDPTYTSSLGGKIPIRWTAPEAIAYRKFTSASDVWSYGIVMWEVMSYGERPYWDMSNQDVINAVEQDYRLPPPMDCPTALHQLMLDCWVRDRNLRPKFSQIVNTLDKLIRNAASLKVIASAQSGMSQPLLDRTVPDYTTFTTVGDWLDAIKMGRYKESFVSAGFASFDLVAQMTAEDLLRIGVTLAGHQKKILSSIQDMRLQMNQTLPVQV
# [6] = target: T2, Ephrin type-B receptor 3 (Homo sapiens); conditions: at 10 µM
# [7] = target: T3, Ephrin type-B receptor 4 (Homo sapiens) (UniProt P54760); conditions: at 1 µM
# T3 sequence (whole entry): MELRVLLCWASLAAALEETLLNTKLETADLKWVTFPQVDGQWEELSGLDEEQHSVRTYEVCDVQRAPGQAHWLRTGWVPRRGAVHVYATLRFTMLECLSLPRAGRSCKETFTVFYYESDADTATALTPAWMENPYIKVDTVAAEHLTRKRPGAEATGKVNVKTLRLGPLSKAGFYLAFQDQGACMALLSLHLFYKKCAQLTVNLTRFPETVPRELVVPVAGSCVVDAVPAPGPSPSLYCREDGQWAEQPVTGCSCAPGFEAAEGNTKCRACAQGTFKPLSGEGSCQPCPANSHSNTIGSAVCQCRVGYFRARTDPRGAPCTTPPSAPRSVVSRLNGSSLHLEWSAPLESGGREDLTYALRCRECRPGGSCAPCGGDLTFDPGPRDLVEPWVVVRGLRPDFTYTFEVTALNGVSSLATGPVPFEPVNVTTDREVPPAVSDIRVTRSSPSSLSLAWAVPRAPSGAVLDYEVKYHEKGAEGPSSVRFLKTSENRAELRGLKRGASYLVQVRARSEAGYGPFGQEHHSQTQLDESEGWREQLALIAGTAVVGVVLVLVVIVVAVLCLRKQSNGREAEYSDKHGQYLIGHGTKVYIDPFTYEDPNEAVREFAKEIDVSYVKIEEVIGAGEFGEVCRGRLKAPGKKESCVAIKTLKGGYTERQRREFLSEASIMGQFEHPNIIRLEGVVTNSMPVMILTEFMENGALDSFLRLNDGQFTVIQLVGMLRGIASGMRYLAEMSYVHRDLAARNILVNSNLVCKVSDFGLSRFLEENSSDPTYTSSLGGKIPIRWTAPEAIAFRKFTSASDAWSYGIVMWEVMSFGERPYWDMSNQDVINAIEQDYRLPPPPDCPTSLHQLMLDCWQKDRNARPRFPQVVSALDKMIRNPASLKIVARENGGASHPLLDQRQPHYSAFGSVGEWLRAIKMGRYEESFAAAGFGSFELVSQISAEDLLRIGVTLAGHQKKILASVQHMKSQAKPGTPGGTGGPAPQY
# [8] = target: T3, Ephrin type-B receptor 4 (Homo sapiens); conditions: at 10 µM
# [9] = target: Receptor tyrosine-protein kinase erbB-4 (Homo sapiens) (UniProt Q15303); conditions: at 1 µM
# [10] = target: Receptor tyrosine-protein kinase erbB-4 (Homo sapiens) (UniProt Q15303); conditions: at 10 µM
# [11] = target: Focal adhesion kinase 1 (Homo sapiens) (UniProt Q05397); conditions: at 1 µM
# [12] = target: T4, Ephrin type-A receptor 3 (Homo sapiens) (UniProt P29320); conditions: at 10 µM
# T4 sequence (whole entry): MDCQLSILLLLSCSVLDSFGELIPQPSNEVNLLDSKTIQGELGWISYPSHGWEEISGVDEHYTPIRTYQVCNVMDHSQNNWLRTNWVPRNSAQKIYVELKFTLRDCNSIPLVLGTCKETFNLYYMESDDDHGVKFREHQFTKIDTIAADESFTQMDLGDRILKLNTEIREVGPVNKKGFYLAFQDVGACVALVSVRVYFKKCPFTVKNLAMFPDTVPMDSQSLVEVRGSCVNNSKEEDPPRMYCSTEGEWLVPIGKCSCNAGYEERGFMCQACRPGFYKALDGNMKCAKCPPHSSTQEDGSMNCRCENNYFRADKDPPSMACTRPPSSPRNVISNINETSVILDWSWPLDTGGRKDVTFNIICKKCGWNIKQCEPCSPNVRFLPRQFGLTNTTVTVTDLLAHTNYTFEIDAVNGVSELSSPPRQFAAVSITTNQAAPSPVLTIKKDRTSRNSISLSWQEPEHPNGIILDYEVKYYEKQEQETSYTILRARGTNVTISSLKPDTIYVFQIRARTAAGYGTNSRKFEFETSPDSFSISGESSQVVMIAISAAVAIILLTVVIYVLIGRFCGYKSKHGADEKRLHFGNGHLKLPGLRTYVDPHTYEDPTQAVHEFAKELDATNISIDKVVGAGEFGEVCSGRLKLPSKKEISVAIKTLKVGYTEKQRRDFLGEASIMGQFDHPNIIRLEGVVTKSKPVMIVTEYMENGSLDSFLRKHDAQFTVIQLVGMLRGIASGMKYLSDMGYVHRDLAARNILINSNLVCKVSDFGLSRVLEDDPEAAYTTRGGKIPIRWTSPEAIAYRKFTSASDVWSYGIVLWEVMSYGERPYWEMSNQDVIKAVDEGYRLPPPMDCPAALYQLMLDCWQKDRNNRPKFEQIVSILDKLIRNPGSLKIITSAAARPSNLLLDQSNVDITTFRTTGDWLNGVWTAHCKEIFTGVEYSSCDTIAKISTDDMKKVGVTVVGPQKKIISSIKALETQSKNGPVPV
# [13] = target: Ephrin type-A receptor 7 (Homo sapiens) (UniProt Q15375); conditions: at 10 µM
# Chain of Ephrin type-A receptor 7 (Homo sapiens) (Q15375 28-998 limits assumed): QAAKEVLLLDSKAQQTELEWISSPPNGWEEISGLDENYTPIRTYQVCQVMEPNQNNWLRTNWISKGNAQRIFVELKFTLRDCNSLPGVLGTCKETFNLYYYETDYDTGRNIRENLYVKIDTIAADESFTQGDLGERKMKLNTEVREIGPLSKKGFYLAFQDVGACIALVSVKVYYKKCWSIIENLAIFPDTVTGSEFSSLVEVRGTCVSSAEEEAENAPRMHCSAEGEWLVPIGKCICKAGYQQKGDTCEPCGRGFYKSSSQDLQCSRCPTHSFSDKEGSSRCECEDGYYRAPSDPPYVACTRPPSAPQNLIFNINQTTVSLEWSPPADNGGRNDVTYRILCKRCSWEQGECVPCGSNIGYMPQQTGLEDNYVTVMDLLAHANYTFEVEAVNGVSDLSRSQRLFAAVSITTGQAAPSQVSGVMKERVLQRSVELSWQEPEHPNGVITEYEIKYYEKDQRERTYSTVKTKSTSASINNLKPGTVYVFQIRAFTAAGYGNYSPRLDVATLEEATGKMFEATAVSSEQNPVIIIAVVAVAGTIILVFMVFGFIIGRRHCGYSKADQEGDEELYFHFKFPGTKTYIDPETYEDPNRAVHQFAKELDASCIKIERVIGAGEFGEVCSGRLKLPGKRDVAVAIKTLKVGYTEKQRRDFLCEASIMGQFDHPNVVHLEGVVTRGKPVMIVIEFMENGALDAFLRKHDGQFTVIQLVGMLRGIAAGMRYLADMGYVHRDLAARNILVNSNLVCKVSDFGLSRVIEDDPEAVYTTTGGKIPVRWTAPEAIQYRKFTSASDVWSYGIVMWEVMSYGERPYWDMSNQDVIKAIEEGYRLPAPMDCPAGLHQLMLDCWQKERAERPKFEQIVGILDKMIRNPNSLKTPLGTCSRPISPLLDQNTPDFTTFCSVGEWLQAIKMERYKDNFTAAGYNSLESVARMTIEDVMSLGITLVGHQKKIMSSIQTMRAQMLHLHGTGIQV
# Chain of Focal adhesion kinase 1 (Homo sapiens) (Q05397 2-1052 limits assumed): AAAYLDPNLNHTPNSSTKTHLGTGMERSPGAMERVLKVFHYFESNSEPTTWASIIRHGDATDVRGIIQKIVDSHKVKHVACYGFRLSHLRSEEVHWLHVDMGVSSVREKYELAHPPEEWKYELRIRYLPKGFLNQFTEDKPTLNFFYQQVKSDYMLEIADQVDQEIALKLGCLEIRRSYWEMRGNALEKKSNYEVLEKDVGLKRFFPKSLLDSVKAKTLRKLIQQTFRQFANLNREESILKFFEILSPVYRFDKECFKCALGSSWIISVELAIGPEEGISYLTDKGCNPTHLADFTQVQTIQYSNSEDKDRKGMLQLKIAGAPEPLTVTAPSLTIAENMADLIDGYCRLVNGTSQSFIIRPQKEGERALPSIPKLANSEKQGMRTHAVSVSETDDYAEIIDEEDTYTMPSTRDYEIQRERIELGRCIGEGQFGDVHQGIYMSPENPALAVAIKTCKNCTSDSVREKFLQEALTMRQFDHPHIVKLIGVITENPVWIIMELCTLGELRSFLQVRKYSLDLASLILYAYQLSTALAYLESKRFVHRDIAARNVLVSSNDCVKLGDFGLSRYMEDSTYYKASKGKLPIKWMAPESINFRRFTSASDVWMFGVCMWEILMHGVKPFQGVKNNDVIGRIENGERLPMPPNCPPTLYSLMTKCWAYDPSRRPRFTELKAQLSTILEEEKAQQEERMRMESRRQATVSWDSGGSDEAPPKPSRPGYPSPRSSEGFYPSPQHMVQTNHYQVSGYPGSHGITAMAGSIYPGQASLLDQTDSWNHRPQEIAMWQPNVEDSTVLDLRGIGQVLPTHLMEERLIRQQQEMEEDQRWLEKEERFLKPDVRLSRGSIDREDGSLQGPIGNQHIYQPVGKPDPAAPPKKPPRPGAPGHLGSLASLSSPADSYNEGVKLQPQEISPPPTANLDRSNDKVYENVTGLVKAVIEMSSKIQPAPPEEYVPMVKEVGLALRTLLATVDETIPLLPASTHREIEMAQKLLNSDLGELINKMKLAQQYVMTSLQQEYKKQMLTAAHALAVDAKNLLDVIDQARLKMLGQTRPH
# Chain of Receptor tyrosine-protein kinase erbB-4 (Homo sapiens) (Q15303 whole entry): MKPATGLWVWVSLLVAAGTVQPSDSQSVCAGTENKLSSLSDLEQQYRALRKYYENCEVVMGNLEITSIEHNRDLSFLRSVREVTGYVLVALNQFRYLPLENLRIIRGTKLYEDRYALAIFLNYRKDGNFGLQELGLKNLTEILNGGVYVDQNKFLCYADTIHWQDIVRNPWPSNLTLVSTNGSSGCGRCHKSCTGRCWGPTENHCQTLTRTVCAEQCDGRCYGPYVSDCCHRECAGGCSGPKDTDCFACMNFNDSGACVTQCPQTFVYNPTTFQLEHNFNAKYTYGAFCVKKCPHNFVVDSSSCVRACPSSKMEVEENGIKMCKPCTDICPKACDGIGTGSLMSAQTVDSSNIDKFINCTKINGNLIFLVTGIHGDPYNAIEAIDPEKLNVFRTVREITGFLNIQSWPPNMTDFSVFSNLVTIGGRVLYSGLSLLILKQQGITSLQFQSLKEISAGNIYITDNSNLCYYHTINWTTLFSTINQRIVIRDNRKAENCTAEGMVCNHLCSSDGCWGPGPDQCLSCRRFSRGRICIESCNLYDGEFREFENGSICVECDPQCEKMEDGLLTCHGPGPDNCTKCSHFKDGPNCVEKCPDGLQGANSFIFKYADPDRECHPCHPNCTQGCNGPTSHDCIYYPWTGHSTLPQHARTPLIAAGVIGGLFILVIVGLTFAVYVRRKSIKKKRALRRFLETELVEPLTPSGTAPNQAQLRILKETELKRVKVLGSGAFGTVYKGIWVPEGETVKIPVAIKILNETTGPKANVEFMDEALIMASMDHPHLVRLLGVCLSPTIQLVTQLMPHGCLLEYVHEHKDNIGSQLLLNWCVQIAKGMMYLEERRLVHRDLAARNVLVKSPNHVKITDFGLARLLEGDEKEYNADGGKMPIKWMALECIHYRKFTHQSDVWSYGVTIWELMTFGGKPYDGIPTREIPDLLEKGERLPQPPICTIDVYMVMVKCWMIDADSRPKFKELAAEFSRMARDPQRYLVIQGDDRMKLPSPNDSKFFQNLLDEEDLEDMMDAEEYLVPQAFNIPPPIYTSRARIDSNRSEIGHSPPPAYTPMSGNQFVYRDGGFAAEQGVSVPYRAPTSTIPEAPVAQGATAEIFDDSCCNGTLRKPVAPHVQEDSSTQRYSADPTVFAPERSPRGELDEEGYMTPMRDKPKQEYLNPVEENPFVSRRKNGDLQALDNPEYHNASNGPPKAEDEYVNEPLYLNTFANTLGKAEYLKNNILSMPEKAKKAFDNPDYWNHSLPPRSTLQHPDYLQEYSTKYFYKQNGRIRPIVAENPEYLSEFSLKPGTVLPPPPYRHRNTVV
# Chain of Ephrin type-A receptor 5 (Homo sapiens) (P54756 whole entry): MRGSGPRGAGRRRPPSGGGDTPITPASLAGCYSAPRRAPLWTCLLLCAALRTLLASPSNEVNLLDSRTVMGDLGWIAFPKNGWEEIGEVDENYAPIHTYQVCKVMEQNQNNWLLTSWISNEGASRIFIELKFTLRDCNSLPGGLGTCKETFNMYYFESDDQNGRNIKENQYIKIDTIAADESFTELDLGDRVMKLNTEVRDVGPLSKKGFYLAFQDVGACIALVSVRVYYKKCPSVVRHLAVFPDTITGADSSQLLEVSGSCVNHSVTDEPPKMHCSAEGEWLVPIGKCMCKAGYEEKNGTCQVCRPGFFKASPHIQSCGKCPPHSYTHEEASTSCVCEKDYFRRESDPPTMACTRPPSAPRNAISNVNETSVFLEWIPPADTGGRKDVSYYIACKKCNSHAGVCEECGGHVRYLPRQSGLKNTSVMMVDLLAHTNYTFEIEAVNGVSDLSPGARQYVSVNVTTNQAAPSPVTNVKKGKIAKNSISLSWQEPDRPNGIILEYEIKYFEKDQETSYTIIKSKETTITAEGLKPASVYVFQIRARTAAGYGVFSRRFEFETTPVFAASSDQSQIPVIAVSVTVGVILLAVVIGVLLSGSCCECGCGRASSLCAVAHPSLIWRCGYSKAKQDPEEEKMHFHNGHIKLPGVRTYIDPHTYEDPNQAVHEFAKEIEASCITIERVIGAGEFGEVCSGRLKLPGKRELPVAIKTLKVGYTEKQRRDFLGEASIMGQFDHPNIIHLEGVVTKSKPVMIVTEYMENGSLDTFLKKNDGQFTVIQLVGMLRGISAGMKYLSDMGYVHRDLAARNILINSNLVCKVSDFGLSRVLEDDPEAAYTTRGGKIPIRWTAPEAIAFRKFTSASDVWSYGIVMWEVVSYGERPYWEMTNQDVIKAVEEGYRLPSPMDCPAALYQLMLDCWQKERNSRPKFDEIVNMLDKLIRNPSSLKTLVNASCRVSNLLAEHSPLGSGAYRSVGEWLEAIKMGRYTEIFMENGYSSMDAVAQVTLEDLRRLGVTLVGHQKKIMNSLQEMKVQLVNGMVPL
Structure (SMILES),residual activity [1] [%],residual activity [2] [%],residual activity [3] [%],residual activity [4] [%],residual activity [5],residual activity [6] [%],residual activity [7] [%],residual activity [8] [%],residual activity [9] [%],residual activity [10] [%],residual activity [11] [%],residual activity [12] [%],residual activity [13] [%]
O=C1NC(=O)C(c2cn(CCCn3ccnc3)c3ccccc23)=C1Nc1ccccc1,125,109,115,122,114% (inactive),148,109,119,70,13,119,–,–
Cc1cc(C)c(/C=C2\C(=O)Nc3ccccc32)[nH]1,–,–,–,–,–,–,–,–,–,–,52,80,52
